Measurements: PubChem BioAssay (NCATS)
Inconclusive results are not listed. Activity calls are given as the source filed them. Calls come from the whole dose curve.

Target: Peroxisome proliferator-activated receptor delta (Homo sapiens) (UniProt Q03181)
Test: qHTS assay for small molecule agonists of peroxisome proliferator-activated receptor delta signaling (AID 588534);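 note: 0% = DMSO basal wells and 100% = positive control agonist at 10 µM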
Settings: HEK293T PPARdelta-UAS-bla, beta-lactamase ratio, 18 h; series mostly up to 76.7 µM; activation: at the top concentration
Description: NIH Chemical Genomics Center [NCGC] U.S. Environmental Protection Agency [EPA] National Institutes of Environmental Health Sciences [NIEHS] National Toxicology Program [NTP] NCGC Assay Overview The Peroxisome proliferator-activated receptors (PPARs) are lipid-activated transcription factors of the nuclear receptor superfamily with three distinct subtypes namely PPAR alpha, PPAR delta (also called PPAR beta) and PPAR gamma. All these subtypes heterodimerizes with Retinoid X receptor (RXR) and have different physiological functions. […] This role of PPAR delta implicates the potential use of its ligands in the treatment of metabolic disorders.
Compounds were screened in a titration series in 1536-well format. […] Concentration-response titration points for each compound were fitted to the Hill equation yielding concentrations of half-maximal stimulation (EC50) and maximal response (efficacy) values. qHTS protocol for PPAR-delta beta-lactamase assay in agonist mode [Step] [Parameter] [Value] [Description] 1. Reagent; 6 uL; 4000 cells/well 2. Incubation; 37 C for 5 hrs 3. Compounds; 23 nL; 0.59 nM to 92 uM 4. […] Incubation; 37 C for 18 hrs 6. Detection reagent; 1 uL of CCF4-dye 7. Incubation; RT for 2 hrs 8. Detection; Fluorescence; Envision plate reader

Chain of Peroxisome proliferator-activated receptor delta (Homo sapiens) (Q03181 whole entry, looked up): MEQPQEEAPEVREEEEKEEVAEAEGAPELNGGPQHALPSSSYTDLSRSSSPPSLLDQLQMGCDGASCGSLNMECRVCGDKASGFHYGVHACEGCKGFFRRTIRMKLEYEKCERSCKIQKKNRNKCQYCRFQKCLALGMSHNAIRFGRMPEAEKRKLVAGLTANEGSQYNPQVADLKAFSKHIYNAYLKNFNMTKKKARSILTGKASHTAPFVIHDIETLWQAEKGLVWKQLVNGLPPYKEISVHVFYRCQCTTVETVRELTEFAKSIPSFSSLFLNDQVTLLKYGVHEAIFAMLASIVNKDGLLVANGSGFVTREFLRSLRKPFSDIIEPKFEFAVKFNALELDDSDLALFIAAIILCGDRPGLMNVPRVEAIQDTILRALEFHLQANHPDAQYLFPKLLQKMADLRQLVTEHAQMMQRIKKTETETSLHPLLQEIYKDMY

SMILES	activation	outcome
FC(F)(F)c1ccc(OCCCOc2c(Cl)cc(OCC=C(Cl)Cl)cc2Cl)nc1	0.408% (inactive)	–
CCOP(=S)(OCC)SCSP(=S)(OCC)OCC	2.03% (inactive)	–
Clc1ccccc1-c1nnc(-c2ccccc2Cl)nn1	0.468% (inactive)	–
C=CC(C)(O)CC/C=C(\C)CCC=C(C)C (stereo not given)	-1.3% (inactive)	–
O=C1OC(=O)c2c(Br)c(Br)c(Br)c(Br)c21	–	inactive
CC(Oc1cc(Cl)c(Cl)cc1Cl)C(=O)O (stereo not given)	-2.54% (inactive)	–
CCc1cnc(C2=NC(C)(C(C)C)C(=O)N2)c(C(=O)O)c1 (stereo not given)	-3.42% (inactive)	–
O=C(O)CC(C(=O)O)C(CC(=O)O)C(=O)O (stereo not given)	–	inactive
C=C(C#N)C(=O)OCC	0.705% (inactive)	–
Cc1cc(C)cc(O)c1	0.738% (inactive)	–
COC(=O)c1ccccc1S(=O)(=O)NC(=O)Nc1nc(C)nc(OC)n1	3.25% (inactive)	–
CCCCCCc1ccc(-c2ccc(C#N)cc2)cc1	14.4% (inactive)	–
CCOP(=S)(OCC)Oc1ccc(S(C)=O)cc1 (stereo not given)	7.53% (inactive)	–
c1ccc2c(c1)ccc1ncccc12	2.37% (inactive)	–
O=C(NC(=O)c1c(F)cccc1F)Nc1cc(Cl)c(OC(F)(F)C(F)F)c(Cl)c1	-11.2% (inactive)	–
OCc1cccc(Oc2ccccc2)c1	2% (inactive)	–
C=C1C[C@]23C[C@@]1(O)CC[C@H]2[C@@]12C=C[C@H](O)[C@@](C)(C(=O)O1)[C@H]2[C@@H]3C(=O)O	1.74% (inactive)	–
CCOc1cc(OCC)c(C(C)=O)cc1OCC	-14.3% (inactive)	–
Clc1ccc(-c2cc(Cl)c(Cl)cc2Cl)cc1Cl	2.66% (inactive)	–
C=CC(C)(O)CCCC(C)CCCC(C)CCCC(C)C (stereo not given)	15.6% (inactive)	–

SMILES	activation	outcome
C=C(C)CN(CC)c1c([N+](=O)[O-])cc(C(F)(F)F)cc1[N+](=O)[O-]	6.92% (inactive)	–
CC=C(Cl)Cl	0.326% (inactive)	–
CO[Si](CCCNCCN)(OC)OC	5.98% (inactive)	–
Cc1c(F)c(F)c(COC(=O)C2C(/C=C(\Cl)C(F)(F)F)C2(C)C)c(F)c1F (stereo not given)	5.4% (inactive)	–
COC(=O)C(C)Oc1ccc(Oc2ncc(C(F)(F)F)cc2Cl)cc1 (stereo not given)	-11.1% (inactive)	–
C=Cc1ccccc1Cl	-1.75% (inactive)	–
CCC(=O)/C=C/C1C(C)=CCCC1(C)C (stereo not given)	8.01% (inactive)	–
CCOc1cc(C(C)(C)C)ccc1C1COC(c2c(F)cccc2F)=N1 (stereo not given)	-13.2% (inactive)	–
COC(=O)C(C)Oc1ccc(Oc2ccc(Cl)cc2Cl)cc1 (stereo not given)	-14% (inactive)	–
COc1cc(OC)nc(NC(=O)NS(=O)(=O)c2ncccc2OCC(F)(F)F)n1	-4.51% (inactive)	–
COc1cc(OC)nc(NC(=O)NS(=O)(=O)c2ncccc2C(F)(F)F)n1	5.89% (inactive)	–
CCCCCCCCC/C=C/CC1CC(=O)OC1=O (stereo not given)	5.98% (inactive)	–
Cc1ccc(C(C)(C)C)cc1	1.93% (inactive)	–
CCCCCCCCC	10.7% (inactive)	–
COc1nn(C(=O)NS(=O)(=O)c2ccccc2OC(F)(F)F)c(=O)n1C	3.7% (inactive)	–
c1ccccc1	–	inactive
COC(=O)c1ccccc1S(=O)(=O)NC(=O)N(C)c1nc(C)nc(OC)n1	5.54% (inactive)	–
CC(C)(C)c1cc(C(C)(C)C)c(O)c(C(C)(C)C)c1	12.5% (inactive)	–
CCCC[O][Al]([O]CCCC)[O]CCCC	6.52% (inactive)	–
CCCCCCCCCCCCCCCO	0.0793% (inactive)	–
